# Results filed as inconclusive are left out. Where a call stands in place of a potency, no number is given. The source made the active and inactive calls. Calls come from the whole dose curve; as a rule, active = well fitted activation curve with a large enough effect; inconclusive = small, poorly fitted or top-dose-only effect; inactive = no such curve, though single readings can be large or run the other way.
# Test: qHTS Assay for Identifying a Potential Treatment of Ataxia-Telangiectasia: Secondary assay (no NCS) hit validation;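 note: phosphorylated KAP1 signal as a proxy for ATM-like kinase activity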
# Conditions: A-T patient fibroblasts, AlphaLISA, no DNA damage added, 90 min; series mostly up to 76.9 µM
# In short: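 Without NCS-induced DNA breaks, ATM-like activity scored as phospho-KAP1 AlphaLISA signal (pKAP1/total KAP1 bead pair) in ATM-null F2112 fibroblasts; compound series up to 76.7 uM final, 37C incubation, lysates read on AlphaScreen protocol.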
# Potency is the fitted concentration of half-maximal effect.
row,SMILES,Potency
1,O=C(CSc1nnc(CNC(=O)c2ccccc2)o1)NCCc1ccccc1,inactive
2,O=C(CNCc1cccs1)Nc1cc(S(=O)(=O)N2CCCC2)ccc1Cl,inactive
3,CNC(=O)c1ccc(-c2cc3onc(-c4ccccc4)c3c(=O)n2C)cc1,18.4 µM (active)
4,CCOC(=O)c1c(CSc2ccsc2)n(C)c2cc(Br)c(O)c(CN(C)C)c12,26 µM (active)
5,Cc1ccc(C)c(-c2csc(Nc3ncccn3)n2)c1,inactive
6,Cc1cc(C)c2c(Cn3ccnc3)cc(=O)oc2c1,inactive
7,CCN1C/C(=C/c2sccc2C)c2nc3ccccc3c(C(=O)O)c2C1,16.4 µM (active)
8,Cc1ccc(OC(=O)c2cc(C)nn2C(C)(C)C)cc1,inactive
9,O=C(NCc1ccccc1)c1cccnc1Sc1ccccc1,inactive
10,CCN(CC)S(=O)(=O)c1ccc(Cl)c(NC(=O)CCCCl)c1,inactive
11,CN(C)C(=O)CN(C)S(=O)(=O)c1ccc(Cl)cc1,inactive
12,C=CCSc1nc2ccccc2n1C(=O)/C=C/c1cc(OC)c(OC)c(OC)c1,inactive
13,C(=N\Nc1ccccn1)/c1c[nH]c2ccccc12,inactive
14,CCCCN(c1nc2ccccc2nc1Cl)S(=O)(=O)c1ccc(C)cc1,inactive
15,Cc1nn(C)c(Cl)c1CN1CCN(C2CCCC2)C(CCO)C1 (centres undefined),inactive
16,Cc1ccc(C2(C)NC(=O)N(CC(=O)Nc3ccccc3N3CCCC3)C2=O)cc1 (centres undefined),inactive
17,NC(=O)C1CCN(Cc2nc3cc(C(F)(F)F)ccc3c(=O)[nH]2)CC1,inactive

row,SMILES,Potency
1,CCN(CC)c1ccc2c(Cl)c(Br)c(=O)oc2c1,inactive
2,O=C(O)c1nccnc1C(=O)Nc1ccccc1-c1ccccc1,inactive
3,Cc1ccc2c(c1)sc(=NC(=O)C1CC1)n2C,inactive
4,CNC(=S)N/N=C/c1ccc2c(c1)OCCO2,inactive
5,O=C(OCCc1cc2ccccc2c(=O)o1)c1cccc(Br)c1,inactive
6,COc1ccc(N2CCN(C(=O)c3cc4cc(Cl)ccc4[nH]3)CC2)cc1,inactive
7,Fc1ccc(C2=NOC(c3nnc(-c4ccccc4)o3)C2)cc1 (centres undefined),inactive
8,Nc1nc2ccccc2cc1-c1cccs1,inactive
9,CCOc1ccc(NC2=CC(=O)CCC2)cc1,inactive
10,COc1ccccc1-n1c(SCC(N)=O)nc2sc3c(c2c1=O)CCC3,inactive
11,CC1CC(C)CN(S(=O)(=O)c2ccc(C(=O)NCCCn3ccnc3)cc2)C1 (centres undefined),inactive
12,CN(CCc1ccccn1)C(=O)c1cc(COc2ccc(F)cc2F)on1,inactive
13,O=C(N/N=C/c1cccc2ccccc12)c1cccnc1,inactive
14,Cc1nnc(SCC(=O)NC(=O)Nc2ccc3c(c2)OCCO3)n1N,inactive
15,COC(=O)Cc1ccc(NC(=S)NCCSc2ccc(Cl)cc2)cc1,inactive
16,O=C1NC(NS(=O)(=O)c2ccc(Cl)cc2)(C(F)(F)F)C(=O)N1CCc1ccccc1 (centres undefined),inactive
17,CCCc1nn(C)c(C(=O)Nc2ccc(C(C)(C)C)cc2)c1Cl,inactive

# — PubChem BioAssay AID493201 (National Center for Advancing Translational Sciences (NCATS), 2011)
